UbGFP stabilizer: proteasome inhibitors stabilizing ubiquitin-GFP reporter. AID 526. Ubiquitin-GFP reporter cells, proteasome inhibition, GFP fluorescence; response scale: untreated = 0%, 10 µM MG-132 = 100%. 67,000 tested, under 10 active. Potency, µM (highest dose often 45.9 µM), inactives show at the highest dose activation (GFP accumulation), usual class: activators; active means well fitted activation curve with a large enough effect, not every such curve was filed as active; inconclusive means small, poorly fitted or top-dose-only effect, or another doubt; inactive means no such curve, though single readings can be large or run the other way
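GFP accumulation read-out: laser plate cytometry counting ubiquitin(G76V)-GFP-expressing U2OS cells after 4 hr compound exposure at 37 °C. Titrations spanned 46 uM to 2.9 nM; 0% = basal, 100% = 10 uM MG-132; concentration-response curves fitted.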
Casp1 inh: blocks human caspase-1 allosterically or competitively. Caspase-1 enzyme, Ac-WEHD-AFC fluorogenic rate. 75,000 tested, 0.03% active. Potency, µM (doses to about 57.5 µM), inactives show top-dose activity change, negative = inhibition, usual class: inhibitors. P29466;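 further: plate controls were vehicle for no effect and no substrate for full effect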
USP2a inh: USP2a (human) protease inhibition | USP2a enzymatic assay, qHTS inhibition | 60,000 tested, 0.1% active | AID 927 | Potency, µM (titrated, usually from 38.3 µM), for inactives: at the highest dose activity change, negative = inhibition, most hits filed as inhibitors; further: nearly all actives have a fitted effect of over 60% in size
Target sequence (O75604 whole entry, looked up): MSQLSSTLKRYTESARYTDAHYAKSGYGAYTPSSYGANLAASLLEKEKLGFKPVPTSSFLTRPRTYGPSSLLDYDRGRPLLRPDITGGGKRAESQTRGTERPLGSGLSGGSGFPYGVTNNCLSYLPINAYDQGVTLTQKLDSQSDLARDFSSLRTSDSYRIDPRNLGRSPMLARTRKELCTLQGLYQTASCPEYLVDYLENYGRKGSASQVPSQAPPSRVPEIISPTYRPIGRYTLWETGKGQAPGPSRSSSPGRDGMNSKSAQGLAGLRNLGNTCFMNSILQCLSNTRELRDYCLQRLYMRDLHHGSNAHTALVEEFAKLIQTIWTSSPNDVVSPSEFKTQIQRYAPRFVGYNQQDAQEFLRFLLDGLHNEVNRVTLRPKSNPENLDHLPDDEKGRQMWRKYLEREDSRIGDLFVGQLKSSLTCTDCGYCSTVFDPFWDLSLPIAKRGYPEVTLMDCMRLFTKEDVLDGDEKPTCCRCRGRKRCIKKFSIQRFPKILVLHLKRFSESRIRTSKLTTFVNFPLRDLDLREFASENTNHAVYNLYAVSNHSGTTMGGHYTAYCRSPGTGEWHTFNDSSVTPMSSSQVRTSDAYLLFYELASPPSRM
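Inhibition is measured in a cell-free coupled assay with 20 nM USP2 core, 20 nM Ub-PLA2 and 20 uM NBD C6-HPC, 2.5 h incubation. Activity normalized to NEM control.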
ALOX15B inhib: 15-hLO-2 (ALOX15B) enzyme inhibition; purified 15hLO-2, xylenol orange hydroperoxide absorbance; Potency, µM (titrated, usually from 57.1 µM), for inactives: at the highest dose activity change, negative = inhibition, hits mostly inhibitors; 110,000 tested, 0.56% active; AID 881; further: on the % scale 0 is the no-effect control and ±100 the full control effect; nearly all actives have a fitted effect of over 60% in size
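Enzyme 50 nM, AA 45 uM, 25 mM Hepes pH 7.5 + 0.01% Triton X-100; cpd preinc 15 min RT, rxn 90 min RT; stop/detect with 200 uM XO + 300 uM Fe(II) in 50 mM H2SO4, 30 min; A573/A405.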
15-hLO inh: 15-hLO (ALOX15) enzyme inhibition. purified 15hLO-1, xylenol orange hydroperoxide absorbance. Potency, µM (titrated, usually from 57.1 µM), for inactives: top-dose activity change, negative = inhibition, hits mostly inhibitors. P16050. AID 887. 74,000 tested, 1.4% active; further: on the % scale 0 is the no-effect control and ±100 the full control effect; nearly all actives have a fitted effect of over 55% in size
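Purified human 15hLO-1 (40 nM final) in 25 mM Hepes pH 7.5, 0.01% Triton X-100 was preincubated with compound 15 min at room temperature, then reacted 6 min with 50 uM arachidonic acid; hydroperoxide detected by Fe-XO, 573/405 nm absorbance ratio.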
Casp7 inh: blocks human caspase-7 allosterically or competitively; 75,000 tested, 0.02% active; recombinant caspase-7, Ac-DEVD-AFC fluorescence rate; Potency, µM (doses to about 57.5 µM), for inactives: at the highest dose activity change, negative = inhibition, actives largely listed as inhibitors; active means well fitted inhibition curve with a large enough effect in the main read-out, with a control signal flat, not every such curve was filed as active; inconclusive means small, poorly fitted or top-dose-only effect, or a change in a side signal; further: % of control where 0% means no effect
* marks the source's active call; other numbers are inactive results; ? = inconclusive; . = not tested or not shown; ! = not confirmed by another sample; [ ] = dose if it differs, or a comment. The full list was thinned out, with hits kept by preference. Unless noted, the call rests on the fitted dose curve; in most records, active means well fitted curve in the direction sought with a large enough effect; inconclusive means small, poorly fitted or top-dose-only effect, or another doubt; inactive means no such curve, though single readings can be large; an effect the other way counts as inactive or inconclusive. Potency means the concentration at half of the fitted maximal effect.

SMILES	UbGFP stabilizer	Casp1 inh	USP2a inh	ALOX15B inhib	15-hLO inh	Casp7 inh
CCNCCNC(=O)c1c(O)c2ccccc2n(CC)c1=O	-5%	0%	-3%	13%	14%	1%
COc1ccc(CC(N)C(=O)NC2C(CO)OC(n3cnc4c(N(C)C)ncnc43)C2O)cc1 (configuration not stated)	.	-3%	-5%	3%	7%	2%
Cc1ccc(NC(=O)CSC2=C(C#N)C(c3ccc4c(c3)OCO4)C3=C(CCCC3=O)N2)c(C)c1 (configuration not stated)	-9%	-8%	30%	-20%	3.2µM*	-7%
CCCOc1ccccc1-c1nc2n[nH]nc2c(=O)[nH]1	3%	-6%	10µM*	0%	16µM*!	-8%
COc1ccc(N2CCN(C(=O)c3ccc(NS(=O)(=O)c4ccccc4)cc3)CC2)cc1	-3%	0%	34%	.	5µM*	-3%
COc1ccc(N2CSC3=C(C#N)C(c4cccc(OC)c4OC)CC(=O)N3C2)cc1 (configuration not stated)	19%	-6%	.	13µM*	?	-11%
Oc1ccc2c(c1)oc1cc(O)ccc12	-1%	1%	11%	-24%	13µM*	-2%
CCOc1ccccc1C(=O)Nc1nccs1	-2%	1%	.	2%	7.9µM*	4%
O=C(C1=C(O)C(=O)N(Cc2ccco2)C1c1cccnc1)c1cc2ccccc2o1 (configuration not stated)	5%	0%	30%	-7%	16µM*	2%
CC(=O)O[C@@H]1CC[C@]2(C)[C@H]3CC[C@]4(C)[C@H](C[C@H]5CCCC[C@@]54C(C)=O)[C@@H]3CC(=O)[C@@]2(O)C1	-4%	.	.	.	.	.
N#CC1=C(N)N2C(=C(C#N)C13CCCCC3)SC1CCCCC12O (configuration not stated)	-5%	-3%	2%	-11%	20µM*	0%
COc1ccccc1-c1nccc(NCc2ccccc2)n1	-5%	-4%	82%	10%	-11%	-2%
Cn1c(=O)c2c(nc(CN3CCC(C(N)=O)CC3)n2Cc2c(F)cccc2Cl)n(C)c1=O	.	-9%	7%	-6%	-7%	-1%
C[C@@H](NC(=O)/C(C#N)=C/c1ccc(O)c(O)c1)c1ccccc1	-4%	-1%	-14%	?	?	-2%
CN(C)c1ccc(C(=O)n2nnc3ccccc32)cc1	.	.	.	-8%	.	.
O=S(=O)(O)c1ccc2c(N=Nc3cccc4ccccc34)c(O)c(S(=O)(=O)O)cc2c1	4%[9.17 µM]	0%[11.5 µM]	.	3%[11.4 µM]	-2%[11.4 µM]	-9%[11.5 µM]
CC(=O)Nc1ccc2c(c1)/C(=C/c1ccc([N+](C)(C)C)cc1)c1ccccc1-2	4%[9.17 µM]	0%[11.5 µM]	.	5%[11.4 µM]	8%[11.4 µM]	-1%[11.5 µM]
O=C(OCC(=O)N1CCN(C(=O)c2ccco2)CC1)c1cc(-c2ccco2)nc2ccccc12	.	.	.	13µM*	.	.
NC(=O)NCCC1=CCCCC1	.	.	.	0%	.	.
Cc1ccc(NCc2nc3ccccc3n2C)cc1	8%	0%	-4%	43%	16µM*	-5%
Cc1ccc(S(=O)(=O)Nc2ccccc2C(=O)c2ccc(C)c(C)c2)cc1	-1%[9.17 µM]	2%[11.5 µM]	.	-5%[11.4 µM]	3%[11.4 µM]	-3%[11.5 µM]
O=C(O)[C@@H]1[C@@H](C(=O)NCc2ccccn2)[C@@H]2C=C[C@@H]1O2	6%[9.17 µM]	4%[11.5 µM]	.	0%[11.4 µM]	10%[11.4 µM]	-1%[11.5 µM]
CCCCCCCCCCCCCCCCCC(=O)NC[C@@H](COP(=O)([O-])OCC[N+](C)(C)C)OCC	4%	1%	26%	11%	45%	1%
Cc1onc(-c2ccccc2Cl)c1C(=O)N1CCCc2ccccc21	20%	0%	-5%	-8%	5%	-7%
CC(C)(C)CC(C)(C)c1ccc(O)c(Cc2ccc(Cl)cc2Cl)c1	.	?	10µM*	4%	-14%	-4%
SMILES	UbGFP stabilizer	Casp1 inh	USP2a inh	ALOX15B inhib	15-hLO inh	Casp7 inh
O[C@@H](C1=C/C(=C\c2ccncc2)c2ccccc21)c1ccncc1	-9%[9.17 µM]	0%[11.5 µM]	.	-2%[11.4 µM]	0%[11.4 µM]	0%[11.5 µM]
Cn1c(N)c(C(=O)NCc2ccccc2)sc1=S	-4%	-6%	12%	-13%	13µM*	-4%
O=[N+]([O-])c1cccc2c(Br)[nH]nc12	-1%	3%	0%	-1%	13µM*	-2%
CCc1nnc(NS(=O)(=O)c2ccc(NC(=S)NC(=O)/C=C/c3ccc(C(C)C)cc3)cc2)s1	.	.	.	25µM*	.	.
Cc1ccsc1C1C=C(c2cccc(Br)c2)Nc2ncnn21 (configuration not stated)	2%	.	41%	-5%	16µM*	?
CC1(C)S[C@H]2[C@@H](NC(=O)C(N)c3ccccc3)C(=O)N2[C@H]1C(=O)O (some centres not stated)	.	0%	.	-4%	26%[25.6 µM]	-2%
Clc1nc(NCCc2ccccc2)c2ncn(-c3ccccc3)c2n1	-7%[9.17 µM]	.	.	.	.	.
Clc1ccc2c(N3CCCC3)ccnc2c1	5%	?	4%	8%	20µM*	-16%
C[C@@H]1CC2(OC(O)[C@]3(C)O[C@H]23)O[C@H]2C[C@@]3(C)[C@@H]4CC[C@H]5C(C)(C)C(O[C@@H]6OC[C@@H](O)[C@H](O)[C@H]6O)CC[C@@]56C[C@@]46CC[C@]3(C)[C@@H]12 (some centres not stated)	.	-1%	.	-4%	-14%	0%
[O-][n+]1onc2c1CCc1c-2nn(-c2ccccc2Cl)[n+]1[O-]	7%	1%	3%	-6%	-3%	1%
C[C@H](NC(=O)/C(C#N)=C/c1ccc(O)c(O)c1)c1ccccc1	4%	1%	-15%	?	0.25µM*	-3%
CC(C)(C)CC(C)(C)c1ccc(O)c(CN2CCN(CCC#N)CC2)c1	.	.	.	40%	.	.
O=C(Nc1ccc2[nH]c3c(c2c1)CCCC3)c1ccco1	7%	?	1%	-19%	16µM*	-23%
Oc1ccc(Nc2nc(-c3ccc4ccccc4c3)cs2)cc1	.	.	.	-6%	.	.
CCOC(=O)c1c(C)nc2c3ccccc3ccn12	-3%	1%	11%	-1%	16µM*	0%
CC(C)C1=CC2=CC[C@@H]3[C@@](C)(C(=O)O)CCC[C@]3(C)C2CC1 (some centres not stated)	.	0%	.	0%	7.9µM*	0%
COc1ccccc1NC(=S)NCCc1ccccc1	.	.	.	-18%	.	.
CCCn1c(CCC(=O)O)ccc1-c1ccc(F)cc1	6%	-14%	41%	-13%	7.9µM*	-13%

Bioassay records: PubChem BioAssay, National Center for Advancing Translational Sciences (NCATS)
